# SW480 rereplic – A quantitative high throughput screen for small molecules that induce DNA re-replication in SW480 colon adenocarcinoma cells | 340,000 compounds, 1.8% hits | Potency, µM (titrated, usually from 46.1 µM), without a hit: at the top dose re-replication activation, actives largely listed as activators | SW480 DNA re-replication, Hoechst DNA content imaging, 48 h | AID 624297, 2012; note: potency is the fitted concentration of half-maximal effect; % of control where 0% means no effect; nearly all actives have a fitted effect of over 55% in size
#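 Image-based DNA-content assay: after two days of treatment, nuclei were labelled with the DNA dye Hoechst and imaged, and hits were compounds raising the count of nuclei showing high fluorescence intensity.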
# TDP1 cell CPT – qHTS for Inhibitors of human tyrosyl-DNA phosphodiesterase 1 (TDP1): qHTS in cells in presence of CPT | chicken DT40 Tdp1-/-;hTDP1 cells + 20 nM CPT, ATP luminescence, 48 h | Potency, µM (top dose mostly 46.2 µM), without a hit: top-dose activity change, negative = growth inhibition, hits mostly inhibitors | 420,000 compounds, 12% hits; note: potency is the fitted concentration of half-maximal effect; % is set by controls: 0 for no effect and ±100 for the full control effect; nearly all actives have a fitted effect of over 55% in size
#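 Cell growth measured by CellTiter-Glo luminescence after a minimum 48 h, 37 C compound exposure with 20 nM CPT in Tdp1-knockout DT40 cells stably expressing hTDP1, seeded 400/well; qHTS titration format.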
# MCF10A rereplic – A quantitative high throughput screen for small molecules that induce DNA re-replication in MCF 10a normal breast cells; MCF 10A DNA re-replication, Hoechst nuclear intensity, 48 h; Potency, µM (highest dose often 46.1 µM), inactives show at the highest dose activity, positive = re-replication, hits mostly activators; 350,000 compounds, 2.9% hits; note: potency is the fitted concentration of half-maximal effect; % of control where 0% means no effect; nearly all actives have a fitted effect of over 50% in size
# DT40 TDP1 no CPT – qHTS for Inhibitors of human tyrosyl-DNA phosphodiesterase 1 (TDP1): qHTS in cells in absence of CPT; AID 686978, 2013; DT40 Tdp1-/- hTDP1 cells, no CPT, ATP luminescence, 48 h; 420,000 compounds, 15% hits; Potency, µM (titrated, usually from 46.2 µM), inactives show top-dose activity change, negative = growth inhibition, most hits filed as inhibitors; note: potency is the fitted concentration of half-maximal effect; % is set by controls: 0 for no effect and ±100 for the full control effect; nearly all actives have a fitted effect of over 55% in size
#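 Luminescent ATP content (CellTiter-Glo) served as the growth readout. Knockout chicken DT40 cells expressing human TDP1 were exposed to compounds without camptothecin for a minimum 48 hr at 37 °C.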
# IL-1B inflam inh – qHTS for Inhibitors of Inflammasome Signaling: IL-1-beta AlphaLISA Primary Screen | THP-1 LPS/ATP IL-1B secretion, AlphaLISA, 16 h; stronger effect = lower value | 360,000 compounds, 4.7% hits | activity change, % at 57.5 µM; in the data active = activity change below about -50%; inconclusive = mostly about -30% to -49%; note: % is set by controls: 0 for no effect and ±100 for the full control effect
#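 THP-1 cells pretreated 1 hr with compounds (up to 57.5 uM final), then stimulated with LPS (250 ng/mL final) plus ATP (1.25 mM final); secreted IL-1B measured by AlphaLISA after 16 hr, decreased signal indicating inhibition.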
# BCR signal inh – qHTS Assay to Find Inhibitors of Chronic Active B-Cell Receptor Signaling | Potency, µM (top dose mostly 46.1 µM), for the others: top-dose activity change, negative = inhibition, hits mostly inhibitors | AID 493014, 2011 | 340,000 compounds, 0.05% hits | ABC-DLBCL IkBa-CBG/CBR reporter, luminescence ratio, 4 h; active = well fitted inhibition curve with a large enough effect in the signal ratio, with a control signal flat, not every such curve was filed as active; inconclusive = small, poorly fitted or top-dose-only effect, or effect the other way, or a change in a side signal; the % refers to the signal ratio;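 note: potency is the fitted concentration of half-maximal effect; plate controls were basal doxycycline-induced cells for no effect and cells given 10 µM MG132 for full effect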
#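 Concentration-response series (up to 46 uM) were applied to TMD8 dual-reporter cells for 4 h at 37C with doxycycline. Green/red ratio, after filter-overlap correction, defined %Activity; red signal alone was normalised to basal cells and zero luminescence.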
# * hit, by the source's call; u = inconclusive; x = not tested or not shown. Compounds with a hit are over-represented: about 19% of the library has one in this group of screens. Unless noted, calls come from the whole dose curve; as a rule, active = well fitted curve in the direction sought with a large enough effect; inconclusive = small, poorly fitted or top-dose-only effect, or another doubt; inactive = no such curve, though single readings can be large; an effect the other way counts as inactive or inconclusive.
SMILES,SW480 rereplic,TDP1 cell CPT,MCF10A rereplic,DT40 TDP1 no CPT,IL-1B inflam inh,BCR signal inh
O=C(C1CCN(S(=O)(=O)Cc2ccccc2)CC1)N1CCN(c2cccc(Cl)c2)CC1,x,-16%,x,u,x,x
CC(C)NC[C@H](O)COc1ccc(CC(N)=O)cc1,-4%,-22%,-22%,-12%,-19,-11%
O=C(Cc1ccccc1[N+](=O)[O-])Nc1cccc(S(=O)(=O)NC2=NCCCCC2)c1,-1%,-5%,-5%,-28%,0,-2%
COc1cccc2c1cc1c(=O)n(CC(=O)N3CCN(c4cccc(C)c4)C(C)C3)nc(C)n12 (stereo not drawn),x,-22%,x,4%,x,x
FC(F)(F)c1cccc(N2CCN(c3ncnc4c3nc3n4CCCC3)CC2)c1,x,9.2µM*,x,9.2µM*,x,x
O=C(NC(=S)Nc1ccc2[nH]c(=O)[nH]c2c1)c1ccccc1[N+](=O)[O-],-2%,6%,6%,-4%,0,-1%
Cc1ccc(Cl)cc1N1CCN(S(=O)(=O)c2ccc3c(c2)CCCN3C(=O)C2CCC2)CC1,x,-4%,x,u,x,x
COc1ccc(C(=O)CCN2CCC(C)CC2)cc1,u,13µM*,2%,12µM*,8,0%
Cc1ccn2c(=O)cc(COc3ccc(NC(=O)COc4ccccc4)cc3)nc2c1,x,8%,x,4%,x,x
CCc1ccc(-c2nc(CN3CCCC(C(=O)NCc4ccccc4Cl)C3)c(C)o2)cc1 (stereo not drawn),x,6.5µM*,x,4.6µM*,x,x
CCCCCCSc1ccc([C@H]2N[C@@](Cc3ccccc3)(C(=O)OC)[C@H]3C(=O)N(CC)C(=O)[C@@H]23)cc1,-5%,u,-14%,18µM*,-23,5%
C=CCc1cc(Cl)ccc1OCCOCCNC(C)CC (stereo not drawn),u,u,u,u,-78*,u
COc1ccc(/C=C(/NC(=O)c2ccccc2)C(=O)N2CCOCC2)cc1OC,-3%,10%,10%,5%,-67*,u
CCOC(=O)c1ccc(NC(=O)CSc2nc3c(c(=O)n2C)SC(C)C3)cc1 (stereo not drawn),-5%,18µM*,2%,26µM*,16,u
CC(C)c1ccc(S(=O)(=O)/N=C2\C=C(NS(=O)(=O)c3ccccc3)C(=O)c3ccccc32)cc1,u,u,u,u,22,u
O=C(Cc1cccs1)Nc1nc(-c2cccnc2)cs1,-5%,16µM*,0%,8.2µM*,4,-14%
COc1cccc(C(=O)Nc2ccc(NC(=O)C3C4C=CC(C4)C3C(=O)O)cc2)c1 (stereo not drawn),1%,-22%,20%,u,13,u
O=C(CCS(=O)(=O)c1ccc2c(c1)NC(=O)CS2)NCCc1ccccc1,-5%,8%,-3%,6%,24,-9%
CCCC(=O)NC(c1ccc2c(c1)OCO2)c1cc(Cl)c2cccnc2c1O (stereo not drawn),u,4.6µM*,u,3.7µM*,-82*,0%
COC(=O)CC(=O)CSc1nc2cc(C(=O)NCC(C)C)ccc2c(=O)n1CCc1ccccc1,x,u,x,21µM*,x,x
CNC(=O)/C(C#N)=C/c1c(N(Cc2ccccc2)Cc2ccccc2)nc2ccccn2c1=O,-7%,16µM*,-1%,16µM*,u,-7%
Cn1c(SCC(=O)c2ccc(-c3ccccc3)cc2)nnc1-c1ccco1,0%,-24%,5%,26µM*,0,8%
Cc1cccc(-c2noc(-c3csc([C@@H]4C[C@H](O)[C@@H](CO)O4)n3)n2)c1,x,u,x,u,-21,x
CS(=O)(=O)/C(C#N)=C/c1cccn1S(=O)(=O)c1cccc2ccccc12,x,16µM*,x,16µM*,29,x
COc1ccc(NC(=O)C2CCN(c3nc(-c4ccc(OC)cc4)no3)CC2)cc1,-9%,u,29%,u,-4,-6%
